Measured values as given in the supplement of paper PMC10849652.
Of roughly 7,900 targets only a part is listed; those with a hit were picked by preference. About 0.6% of all pairs of compound and target were hits.

Compound: C1CN(CCC1(CC2=CC=C(C=C2)Cl)N)C3=NC=NC4=C3C=CN4
Assay: log2 fold change, soluble protein after heating vs DMSO (PISA); higher = thermal stabilisation; K562 cells, 10 uM, 30 min; active = over 0.2 and 3.5 SD of the protein, either way, in both replicates (recomputed)
Summary of the method: (§1)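 K562 cells (2×10^6 cells/mL) were treated with 10 μM compound for 30 min, and aliquots were heated for 3 min over 48°C-58°C. Pooled aliquots were extracted in PBS with 0.5% NP-40 at 4°C, and the supernatant after 21,000xg for 90 min was measured by TMTpro 16plex LC-MS/MS with channel sums equalised. Reported thermal stability, relative to control samples and from duplicates, is a log2 fold change.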

Sequence of UniProt Q96EK5 (Q96EK5 whole entry, looked up): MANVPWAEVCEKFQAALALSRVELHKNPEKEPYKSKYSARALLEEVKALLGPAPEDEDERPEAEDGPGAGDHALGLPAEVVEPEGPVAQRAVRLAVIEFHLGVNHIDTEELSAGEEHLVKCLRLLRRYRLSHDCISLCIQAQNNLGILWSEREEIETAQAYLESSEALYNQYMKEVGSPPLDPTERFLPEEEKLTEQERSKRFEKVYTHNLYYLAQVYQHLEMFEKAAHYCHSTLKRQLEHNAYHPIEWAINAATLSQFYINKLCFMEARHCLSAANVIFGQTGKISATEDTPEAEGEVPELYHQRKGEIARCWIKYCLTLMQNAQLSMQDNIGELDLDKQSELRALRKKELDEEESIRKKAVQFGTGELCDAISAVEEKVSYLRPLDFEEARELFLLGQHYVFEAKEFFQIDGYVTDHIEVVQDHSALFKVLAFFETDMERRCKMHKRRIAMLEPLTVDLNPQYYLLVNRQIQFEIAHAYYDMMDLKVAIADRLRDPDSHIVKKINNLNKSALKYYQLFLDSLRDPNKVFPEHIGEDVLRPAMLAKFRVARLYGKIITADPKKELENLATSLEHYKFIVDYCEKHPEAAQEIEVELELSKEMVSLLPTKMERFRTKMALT
Sequence of UniProt Q14676 (Q14676 whole entry, looked up): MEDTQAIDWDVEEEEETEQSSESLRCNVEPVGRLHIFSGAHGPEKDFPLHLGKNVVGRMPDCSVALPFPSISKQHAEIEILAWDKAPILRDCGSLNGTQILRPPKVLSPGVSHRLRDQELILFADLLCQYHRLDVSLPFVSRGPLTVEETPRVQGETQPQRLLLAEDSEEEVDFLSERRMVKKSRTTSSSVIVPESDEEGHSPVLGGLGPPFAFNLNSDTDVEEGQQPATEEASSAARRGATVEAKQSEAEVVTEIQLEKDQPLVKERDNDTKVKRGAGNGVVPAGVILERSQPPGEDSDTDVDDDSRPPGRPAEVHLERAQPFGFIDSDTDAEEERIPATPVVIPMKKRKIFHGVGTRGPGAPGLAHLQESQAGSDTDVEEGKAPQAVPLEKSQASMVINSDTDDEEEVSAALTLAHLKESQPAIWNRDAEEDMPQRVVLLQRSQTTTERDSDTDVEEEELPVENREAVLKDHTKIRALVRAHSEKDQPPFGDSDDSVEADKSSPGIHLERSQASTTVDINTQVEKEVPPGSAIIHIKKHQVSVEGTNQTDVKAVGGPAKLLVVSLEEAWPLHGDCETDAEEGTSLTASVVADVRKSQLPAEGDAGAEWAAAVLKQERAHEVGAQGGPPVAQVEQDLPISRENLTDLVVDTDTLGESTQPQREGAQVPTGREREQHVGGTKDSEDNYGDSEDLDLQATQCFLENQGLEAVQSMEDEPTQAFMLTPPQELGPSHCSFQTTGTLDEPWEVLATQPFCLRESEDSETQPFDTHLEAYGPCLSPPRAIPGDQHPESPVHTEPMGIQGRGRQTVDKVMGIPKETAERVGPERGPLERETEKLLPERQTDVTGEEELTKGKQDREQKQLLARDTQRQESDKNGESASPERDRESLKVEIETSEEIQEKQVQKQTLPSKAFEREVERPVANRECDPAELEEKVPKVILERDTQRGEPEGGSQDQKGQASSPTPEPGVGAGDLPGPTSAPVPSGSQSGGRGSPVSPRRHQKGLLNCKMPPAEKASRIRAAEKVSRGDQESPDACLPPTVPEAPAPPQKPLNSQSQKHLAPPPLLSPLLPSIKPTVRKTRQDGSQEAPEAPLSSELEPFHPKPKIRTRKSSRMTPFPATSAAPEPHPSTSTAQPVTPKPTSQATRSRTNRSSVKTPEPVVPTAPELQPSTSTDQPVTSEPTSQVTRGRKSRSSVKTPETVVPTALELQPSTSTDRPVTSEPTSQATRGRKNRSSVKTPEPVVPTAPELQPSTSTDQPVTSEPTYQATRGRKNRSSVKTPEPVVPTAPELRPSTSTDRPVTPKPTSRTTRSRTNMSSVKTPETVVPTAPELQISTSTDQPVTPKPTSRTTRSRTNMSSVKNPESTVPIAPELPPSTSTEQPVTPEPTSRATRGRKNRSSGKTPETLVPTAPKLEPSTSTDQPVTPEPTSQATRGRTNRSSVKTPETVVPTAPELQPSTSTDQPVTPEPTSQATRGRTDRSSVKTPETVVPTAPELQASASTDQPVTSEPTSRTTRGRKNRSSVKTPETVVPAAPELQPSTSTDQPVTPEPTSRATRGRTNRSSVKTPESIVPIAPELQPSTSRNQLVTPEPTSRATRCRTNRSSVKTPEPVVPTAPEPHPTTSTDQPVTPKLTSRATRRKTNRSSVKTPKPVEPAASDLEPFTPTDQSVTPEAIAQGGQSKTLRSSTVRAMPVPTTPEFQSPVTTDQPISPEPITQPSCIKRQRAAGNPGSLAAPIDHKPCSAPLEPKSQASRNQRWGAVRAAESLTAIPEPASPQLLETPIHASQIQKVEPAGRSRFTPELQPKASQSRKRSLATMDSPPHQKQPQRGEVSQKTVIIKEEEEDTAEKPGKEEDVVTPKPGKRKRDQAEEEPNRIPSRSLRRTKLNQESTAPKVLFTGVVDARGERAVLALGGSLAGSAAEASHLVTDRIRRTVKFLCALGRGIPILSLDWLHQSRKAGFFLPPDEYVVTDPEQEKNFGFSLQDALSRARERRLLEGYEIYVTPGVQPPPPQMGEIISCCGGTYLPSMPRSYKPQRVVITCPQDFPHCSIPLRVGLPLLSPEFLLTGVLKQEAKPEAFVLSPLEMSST
Sequence of UniProt Q9H1B7 (Q9H1B7 whole entry, looked up): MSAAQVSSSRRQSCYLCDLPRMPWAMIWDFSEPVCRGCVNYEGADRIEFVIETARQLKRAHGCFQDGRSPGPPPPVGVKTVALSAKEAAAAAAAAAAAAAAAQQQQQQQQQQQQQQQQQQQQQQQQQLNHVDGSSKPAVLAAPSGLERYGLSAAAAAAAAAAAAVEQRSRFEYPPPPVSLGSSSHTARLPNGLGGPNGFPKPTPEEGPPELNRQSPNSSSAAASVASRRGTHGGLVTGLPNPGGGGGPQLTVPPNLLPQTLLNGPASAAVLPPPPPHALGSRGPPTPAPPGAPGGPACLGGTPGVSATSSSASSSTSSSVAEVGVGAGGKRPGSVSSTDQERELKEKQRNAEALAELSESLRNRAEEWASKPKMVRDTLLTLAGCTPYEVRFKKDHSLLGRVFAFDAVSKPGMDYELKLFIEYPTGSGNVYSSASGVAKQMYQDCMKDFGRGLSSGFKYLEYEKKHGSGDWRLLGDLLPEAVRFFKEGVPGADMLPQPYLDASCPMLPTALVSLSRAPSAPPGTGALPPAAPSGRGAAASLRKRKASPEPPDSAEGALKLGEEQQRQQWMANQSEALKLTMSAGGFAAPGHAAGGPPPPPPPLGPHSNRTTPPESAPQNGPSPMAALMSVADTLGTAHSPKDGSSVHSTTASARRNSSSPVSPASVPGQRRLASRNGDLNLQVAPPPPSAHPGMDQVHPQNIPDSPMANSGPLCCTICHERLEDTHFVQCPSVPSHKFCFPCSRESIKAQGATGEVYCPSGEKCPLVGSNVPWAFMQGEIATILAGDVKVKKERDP
Sequence of UniProt Q86V48 (Q86V48 whole entry, looked up): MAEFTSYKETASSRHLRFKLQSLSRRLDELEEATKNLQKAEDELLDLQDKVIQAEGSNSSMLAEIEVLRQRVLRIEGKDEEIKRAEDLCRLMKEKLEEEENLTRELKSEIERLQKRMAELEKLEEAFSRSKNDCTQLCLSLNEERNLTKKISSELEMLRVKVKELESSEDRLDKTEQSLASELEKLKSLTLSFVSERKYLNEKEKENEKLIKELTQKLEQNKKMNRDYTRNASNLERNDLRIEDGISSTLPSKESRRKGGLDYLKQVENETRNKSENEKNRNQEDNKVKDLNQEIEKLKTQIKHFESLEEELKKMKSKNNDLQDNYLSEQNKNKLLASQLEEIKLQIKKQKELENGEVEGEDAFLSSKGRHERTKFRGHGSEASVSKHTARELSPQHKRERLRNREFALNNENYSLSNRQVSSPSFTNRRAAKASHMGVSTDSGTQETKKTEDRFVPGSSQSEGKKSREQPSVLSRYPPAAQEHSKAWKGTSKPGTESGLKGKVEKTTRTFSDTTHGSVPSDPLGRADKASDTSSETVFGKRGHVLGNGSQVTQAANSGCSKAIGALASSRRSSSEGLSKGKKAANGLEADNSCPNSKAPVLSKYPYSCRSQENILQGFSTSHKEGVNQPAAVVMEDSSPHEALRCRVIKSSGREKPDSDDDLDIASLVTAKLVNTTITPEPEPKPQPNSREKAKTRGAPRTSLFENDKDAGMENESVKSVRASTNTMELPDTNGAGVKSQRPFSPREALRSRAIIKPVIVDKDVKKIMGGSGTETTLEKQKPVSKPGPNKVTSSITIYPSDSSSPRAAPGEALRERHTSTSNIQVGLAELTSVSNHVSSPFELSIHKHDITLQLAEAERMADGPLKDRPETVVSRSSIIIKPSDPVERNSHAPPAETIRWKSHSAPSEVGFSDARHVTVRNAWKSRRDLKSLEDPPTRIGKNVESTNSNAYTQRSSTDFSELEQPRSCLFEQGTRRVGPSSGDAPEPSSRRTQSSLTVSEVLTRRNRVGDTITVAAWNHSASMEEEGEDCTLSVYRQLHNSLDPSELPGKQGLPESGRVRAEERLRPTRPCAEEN
Sequence of UniProt Q9NQ29 (Q9NQ29 whole entry, looked up): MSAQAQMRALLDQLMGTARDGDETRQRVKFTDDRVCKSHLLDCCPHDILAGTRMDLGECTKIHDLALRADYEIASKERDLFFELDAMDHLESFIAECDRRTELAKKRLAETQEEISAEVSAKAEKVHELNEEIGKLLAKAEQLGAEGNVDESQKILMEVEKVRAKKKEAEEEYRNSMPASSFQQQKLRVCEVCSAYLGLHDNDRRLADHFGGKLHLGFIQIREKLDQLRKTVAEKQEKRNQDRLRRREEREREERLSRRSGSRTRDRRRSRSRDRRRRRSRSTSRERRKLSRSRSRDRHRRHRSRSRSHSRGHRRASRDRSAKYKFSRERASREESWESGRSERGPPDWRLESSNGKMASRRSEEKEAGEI
Sequence of UniProt Q8WV07 (Q8WV07 whole entry, looked up): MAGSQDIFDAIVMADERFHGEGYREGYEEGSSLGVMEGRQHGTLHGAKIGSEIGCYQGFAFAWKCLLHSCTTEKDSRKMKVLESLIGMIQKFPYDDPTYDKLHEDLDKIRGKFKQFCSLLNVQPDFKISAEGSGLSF

log2 fold change, inactive:
MDC1 (UniProt Q14676) 0.072
MAPKAPK5 (UniProt Q8IW41) 0.012
KRAS isoform 2 (UniProt P01116) -0.084
LTO1 (UniProt Q8WV07) 0.169
MEAK7 (UniProt Q6P9B6) -0.017
KPNA6 (UniProt O60684) -0.07
LSS (UniProt P48449) 0.089
MARK3 (UniProt P27448) -0.208
KIFBP (UniProt Q96EK5) -0.058
LUZP1 (UniProt Q86V48) -0.297
MARK2 (UniProt E9PC69) -0.126
IRF2BPL (UniProt Q9H1B7) -0.022
MFN1 (UniProt Q8IWA4) -0.039
LUC7L (UniProt Q9NQ29) -0.035
IMMP1L (UniProt Q96LU5) 0.013
IL27RA (UniProt Q6UWB1) 0.075

Compound: C1COCCN1CCN2C3=CC=CC=C3N=C2NC(=O)C4=CC(=CC=C4)[N+](=O)[O-] [IRAK-1-4 Inhibitor I]
Assay: as above
Summary of the method: as §1

log2 fold change, inactive:
MAPK9 (UniProt P45984) -0.002
MGST3 (UniProt O14880) 0.115
INTS7 (UniProt Q9NVH2) 0.021
LARP1 (UniProt Q6PKG0) -0.131
KDM5D isoform 3 (UniProt Q9BY66) -0.042
MAP2K1 (UniProt Q02750) 0.047
MAP3K20 (UniProt Q9NYL2) -0.043
LUC7L3 (UniProt O95232) -0.123
LBR (UniProt Q14739) -0.044
L2HGDH (UniProt Q9H9P8) 0.095
KDM3B (UniProt Q7LBC6) -0.01
LUC7L2 (UniProt Q9Y383) -0.207
MFN2 (UniProt O95140) -0.033
IPO9 (UniProt Q96P70) 0.024
LSR (UniProt Q86X29) 0.053
MAP4 (UniProt P27816) 0.003
LARP7 isoform 3 (UniProt Q4G0J3) -0.061
MFF (UniProt Q9GZY8) 0.038
METTL18 (UniProt O95568) 0.01
ILF3 isoform 7 (UniProt Q12906) -0.098
LAMP2 (UniProt P13473) 0.063
LRPPRC (UniProt P42704) -0.18
MAPKAPK3 (UniProt Q16644) 0.031
MDC1 (UniProt Q14676) -0.012
MAPKAPK5 (UniProt Q8IW41) 0.029
KRAS isoform 2 (UniProt P01116) 0.045
LTO1 (UniProt Q8WV07) -0.028
MEAK7 (UniProt Q6P9B6) 0.015
KPNA6 (UniProt O60684) -0.046
LSS (UniProt P48449) -0.119
MARK3 (UniProt P27448) -0.071
KIFBP (UniProt Q96EK5) -0.019
LUZP1 (UniProt Q86V48) -0.136
MARK2 (UniProt E9PC69) -0.156
IRF2BPL (UniProt Q9H1B7) 0.031
MFN1 (UniProt Q8IWA4) 0.057
LUC7L (UniProt Q9NQ29) -0.098
IMMP1L (UniProt Q96LU5) 0.006
IL27RA (UniProt Q6UWB1) -0.189

Compound: C=CC(=O)N1CCC[C@@H](n2nc(-c3ccc(Oc4ccccc4)cc3)c3c(N)ncnc32)C1 [ibrutinib]
Assay: as above
Summary of the method: as §1

log2 fold change, inactive:
MAPK9 (UniProt P45984) -0.016
MGST3 (UniProt O14880) 0.042
INTS7 (UniProt Q9NVH2) -0.104
LARP1 (UniProt Q6PKG0) 0.009
KDM5D isoform 3 (UniProt Q9BY66) -0.222
MAP2K1 (UniProt Q02750) -0.016
MAP3K20 (UniProt Q9NYL2) -0.167
LUC7L3 (UniProt O95232) -0.037
LBR (UniProt Q14739) -0.092
L2HGDH (UniProt Q9H9P8) 0.028
KDM3B (UniProt Q7LBC6) -0.04
LUC7L2 (UniProt Q9Y383) -0.026
MFN2 (UniProt O95140) 0.03
IPO9 (UniProt Q96P70) -0.082
LSR (UniProt Q86X29) 0.006
MAP4 (UniProt P27816) 0
LARP7 isoform 3 (UniProt Q4G0J3) 0.031
MFF (UniProt Q9GZY8) 0.025
METTL18 (UniProt O95568) 0.019
ILF3 isoform 7 (UniProt Q12906) 0.014
LAMP2 (UniProt P13473) 0.042
LRPPRC (UniProt P42704) -0.013
MAPKAPK3 (UniProt Q16644) 0.006
MDC1 (UniProt Q14676) -0.013
MAPKAPK5 (UniProt Q8IW41) -0.003
KRAS isoform 2 (UniProt P01116) -0.035
LTO1 (UniProt Q8WV07) 0.037
MEAK7 (UniProt Q6P9B6) -0.041
KPNA6 (UniProt O60684) -0.032
LSS (UniProt P48449) -0.087
MARK3 (UniProt P27448) -0.026
KIFBP (UniProt Q96EK5) 0.011
LUZP1 (UniProt Q86V48) -0.074
MARK2 (UniProt E9PC69) -0.047
IRF2BPL (UniProt Q9H1B7) 0.038
MFN1 (UniProt Q8IWA4) -0.009
LUC7L (UniProt Q9NQ29) 0.027
IMMP1L (UniProt Q96LU5) 0.043
IL27RA (UniProt Q6UWB1) 0.077
